# Reference: PubChem BioAssay (NCATS)
# Values without a mark were called inactive. Results filed as inconclusive are left out. Entries that show only a call come without a potency. Activity calls are given as the source filed them. Unless noted, calls come from the whole dose curve; as a rule, active = well fitted curve in either direction with a large enough effect (not every such curve was filed as active); inconclusive = small, poorly fitted or top-dose-only effect, or another doubt; inactive = flat fitted curve, though single readings scatter.
# Tests used:
# [1] = AP1 Signaling Pathway (AID 357); conditions: ME-180 AP-1-bla reporter, EGF-induced, beta-lactamase ratio, 5 h; at 17.2 µM (top of the series) unless noted;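 note: ME-180 reporter cells stimulated with EGF at its EC50 level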
# Outline: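 A ratiometric CCF4 readout (405 nm excitation; 460 and 530 nm emission) quantified AP-1-driven beta-lactamase in ME-180 cells after 5 h with compound and EC50 EGF; AC50 values were derived for activators and inhibitors.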
# [2] = NFAT Signaling Pathway (AID 444); conditions: Jurkat NFAT-bla M1, carbachol, beta-lactamase ratio, 5 h; at 17.2 µM (top of the series) unless noted;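 note: carbachol stimulus at about its EC50 of 1 µM final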
# Outline: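 Jurkat cells with NFAT-driven β-lactamase reporter and co-expressed M1 receptor, stimulated with carbachol (final 1 uM, ~EC50), compound titration, 5 h at 37 °C. CCF4 loaded 1 h at RT; 460/530 nm ratio gave %activity and AC50.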
# [3] = Stat Signaling Pathway (AID 446);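 note: ME-180 cervical cancer cells given 40 pM IL-6 alongside compound; SIE-controlled beta-lactamase reporter measured as 460/530 nm FRET emission ratio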
# Outline: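 Reporter line: ME-180 cervical carcinoma, SIE-beta-lactamase. Treatment: compound with 40 pM IL-6, 5 hrs, 37 C, in low-serum OPTI-MEM with 10 mM HEPES pH 7.3. Detection: 460/530 nm fluorescence.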
# [4] = molecular target: Glucocorticoid receptor (Homo sapiens) (UniProt P04150); assay: GR-GFP Redistribution (AID 450;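 active = compounds whose dose series gives a full or clear partial fitted curve of increased nuclear translocation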; note: potency is the fitted concentration of half-maximal effect); conditions: U2OS GR-GFP nuclear translocation, laser cytometry, 2 h
# [5] = molecular target: Glucocorticoid receptor (Homo sapiens) (UniProt P04150); assay: GR-EFC Redistribution (AID 451; calls by dose curve; note: potency is the fitted concentration of half-maximal effect); conditions: CHO-K1 GR-EFC translocation, beta-gal luminescence, 2 h
# Outline: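 CHO-K1 cells expressing nuclear EA and GR-ED fragments of b-gal; compounds titrated up to 46 uM final, 2 h at 37 C. GR nuclear translocation read as complemented b-gal luminescence after 1 h RT detection.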
# [6] = molecular target: Mitogen-activated protein kinase 10 (Mus musculus) (UniProt Q61831); assay: JNK3 AlphaScreen Assay (AID 530);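 note: kinase came from lysate of stimulated human HepG2 cells; signal reports phosphorylation of biotinylated GST-cJun 1-79 at Ser73 with 10 µM ATP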
# Outline: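 Pre-activated (IL-1β/TNFα) JNK3 in HepG2 lysates phosphorylates biotin-GST-cJun(1-79), 10 uM ATP; anti-phospho-cJun(Ser73) AlphaScreen read at room temperature, pH 7.6 Tris buffer. Compounds pre-incubated 15 min as titrations.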
# [7] = molecular target: 3',5'-cyclic-AMP phosphodiesterase 4B (Homo sapiens) (UniProt Q07343); assay: qHTS Assay for Inhibitors of PDE-IV (AID 607; active = well fitted activation curve with a large enough effect in the main read-out, with a control signal flat, not every such curve was filed as active)
# Outline: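 Cell-based read-out of cAMP via a modified cyclic nucleotide-gated channel and membrane potential dye (535/590 nm) in HEK293 cells expressing PDE4 endogenously. Compounds tested up to 22.9 uM final; 100 uM RO 20-1724 reference.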
# [8] = molecular target: Guanine nucleotide-binding protein G(i) subunit alpha-1 (Homo sapiens) (UniProt P63096); assay: qHTS Assay for Inhibitors of RGS12 GoLoco Motif Activity (Green Fluorophore) (AID 879; active = well fitted curve in the direction sought with a large enough effect; an effect the other way counts as inactive or inconclusive;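 note: negative values mean loss of peptide binding seen as reduced polarization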)
# Outline: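 Fluorescence polarization assay: 50 nM Gαi1 with 10 nM FITC-labeled RGS12 GoLoco peptide in 10 mM Tris pH 7.5, 150 mM NaCl, 0.1 mM GDP, 0.05% NP40, 10 min at room temperature with compound.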
# [9] = molecular target: Muscarinic acetylcholine receptor M1 (Rattus norvegicus) (UniProt P08482); assay: qHTS Assay for Antagonists of Acetylcholine Muscarinic M1 Receptor: Kinetic Measurement of Intracellular Calcium Response (AID 943; active = well fitted curve in the direction sought with a large enough effect; an effect the other way counts as inactive or inconclusive; note: potency is the fitted concentration of half-maximal effect; nearly all actives have a fitted effect of over 75% in size)
# Outline: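 CHO cells expressing rat M1 receptor, Fluo-4 loaded, preincubated 10 min with compound, then stimulated with EC80 carbachol (100 nM final). Kinetic calcium fluorescence over 4 min; response taken as peak over basal signal.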
# [10] = molecular target: Muscarinic acetylcholine receptor M1 (Rattus norvegicus) (UniProt P08482); assay: qHTS Assay for Antagonists of Acetylcholine Muscarinic M1 Receptor: Measurement of IP-One Response (AID 944; active = well fitted curve in the direction sought with a large enough effect; an effect the other way counts as inactive or inconclusive; note: nearly all actives have a fitted effect of over 75% in size)
# Outline: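 CHO cells stably expressing rat M1, pretreated 10 min with compound, then stimulated 30 min with carbachol at EC80 (200 nM) in LiCl-containing buffer pH 7.4; IP1 accumulation read by HTRF competition (665/620 nm).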
# [11] = molecular target: Pyruvate kinase (Leishmania mexicana) (UniProt Q27686); assay: qHTS Validation Assay for Inhibitors of Leishmania Mexicana Pyruvate Kinase (AID 945; active = well fitted curve in the direction sought with a large enough effect; an effect the other way counts as inactive or inconclusive)
# Outline: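 Substrate mix (0.5 mM PEP, 0.1 mM ADP, 7 mM MgCl2, 50 mM KCl, pH 7.2 imidazole) received compound by pin tool, then 0.2 nM LmPYK E451W. After 1 h at room temperature, PKLight was added and luminescence measured.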
# [12] = molecular target: Pyruvate kinase PKM (Homo sapiens) (UniProt P14618); assay: qHTS Assay for Activators of Human Muscle Pyruvate Kinase (AID 954; active = well fitted curve in the direction sought with a large enough effect, not every such curve was filed as active)
# Outline: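 Human PKM2 activity is measured as ATP generation, detected by luciferase-coupled luminescence. The enzyme (0.1 nM) acts on 0.5 mM PEP and 0.1 mM ADP for 1 h at ambient temperature; data are normalized to uninhibited and full-inhibition wells.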
# [13] = molecular target: Alpha-galactosidase (Coffea arabica) (UniProt Q42656); assay: Counterscreen for Glucocerebrosidase Inhibitors: qHTS Assay for Coffee Bean alpha-Galactosidase at pH 4.5 (AID 957; active = well fitted curve in the direction sought with a large enough effect; an effect the other way counts as inactive or inconclusive)
# Outline: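 Coffee bean enzyme (2 nM) with 80 uM 4-methylumbelliferyl alpha-D-galactopyranoside in 50 mM citric acid, 0.005% Tween-20, pH 4.5, 20 min at room temperature; compounds 0.7 nM–77 uM. Stopped at pH 10, fluorescence 365/440 nm; AC50 from Hill fits.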
# [14] = molecular target: Alpha-galactosidase A (Homo sapiens) (UniProt P06280); assay: Counterscreen for Glucocerebrosidase Inhibitors: qHTS Assay for Human alpha-Galactosidase at pH 4.5 (AID 992; active = well fitted curve in the direction sought with a large enough effect; an effect the other way counts as inactive or inconclusive)
# Outline: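 Quantitative HTS: compounds tested from 0.7 nM up to 77 uM against 2 nM enzyme with 80 uM 4-MU alpha-D-galactopyranoside. The 20 min room-temperature reaction is stopped with 1M NaOH/1M glycine, pH 10.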
# [15] = molecular target: alpha-glucosidase (Oryza sativa, rice) (UniProt Q653V4); assay: Counterscreen for Glucocerebrosidase Inhibitors: qHTS Assay for Rice alpha-Glucosidase at pH 5.0 (AID 997; active = well fitted curve in the direction sought with a large enough effect; an effect the other way counts as inactive or inconclusive)
# Outline: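 Rice alpha-glucosidase (4 nM final) with 400 uM 4-methylumbelliferyl-alpha-D-glucopyranoside in citrate buffer pH 5.0, 20 min at room temperature, stopped at pH 10; fluorescence 365/440 nm, compounds 0.7 nM–77 uM, AC50 from Hill fits.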
# [16] = molecular target: Alpha-galactosidase (Coffea arabica) (UniProt Q42656); assay: Counterscreen for Glucocerebrosidase Inhibitors: qHTS Assay for Coffee Bean alpha-Galactosidase at pH 5.9 (AID 998; active = well fitted curve in the direction sought with a large enough effect; an effect the other way counts as inactive or inconclusive)
# Outline: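 Green coffee bean enzyme (2 nM) with 4-methylumbelliferyl alpha-D-galactopyranoside (80 uM) in 50 mM citric acid, 0.005% Tween-20, pH 5.9, 20 min at room temperature; compounds 0.7 nM–77 uM. Stopped at pH 10, fluorescence Ex365/Em440; Hill-fit AC50.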
# [17] = qHTS Assay for Identification of Small Molecule Agonists for Hypoxia Response Element Signaling Pathway (AID 914; active = well fitted activation curve with a large enough effect in the signal ratio, with a control signal flat, not every such curve was filed as active; the % refers to the signal ratio); conditions: ME-180 HRE-bla reporter, beta-lactamase ratio, CoCl2, 17 h; activation: stronger effect = higher value
# Outline: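 Read-out: CCF4 FRET ratio of 460nm to 530nm emission (excitation 405nm) after 2.5 hours at room temperature, taken from HRE-bla ME-180 cells that had been exposed to compound and EC50 CoCl2 for 17 hours.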
# [18] = molecular target: Cytochrome P450 3A4 (Homo sapiens) (UniProt P08684); assay: qHTS Assay for Activators of Cytochrome P450 3A4 (AID 885; active = well fitted curve in the direction sought with a large enough effect; an effect the other way counts as inactive or inconclusive; note: nearly all actives have a fitted effect of over 65% in size)
# Outline: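 Signal was normalized against complete inhibition by 57 uM ketoconazole. The reaction used 20nM CYP3A4 with 25uM Luciferin-PPXE, 10-min compound preincubation and a 60-min NADPH-supported step at RT.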
# [19] = qHTS Assay for Identification of Small Molecule Antagonists for NFkB Signaling Pathway (AID 895; active = well fitted inhibition curve with a large enough effect in the signal ratio, with a control signal flat, not every such curve was filed as active; the % refers to the signal ratio)
# Outline: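 ME-180 NFkB-bla cells (beta-lactamase under NFkB response element), plated overnight, treated with compound then 10 pM TNF alpha (about EC50) for 5 hrs at 37 C. LiveBLAzer FRET read at 460/530 nm emission, 405 nm excitation.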
# Muscarinic acetylcholine receptor M1 (Rattus norvegicus), sequence (P08482 whole entry, looked up): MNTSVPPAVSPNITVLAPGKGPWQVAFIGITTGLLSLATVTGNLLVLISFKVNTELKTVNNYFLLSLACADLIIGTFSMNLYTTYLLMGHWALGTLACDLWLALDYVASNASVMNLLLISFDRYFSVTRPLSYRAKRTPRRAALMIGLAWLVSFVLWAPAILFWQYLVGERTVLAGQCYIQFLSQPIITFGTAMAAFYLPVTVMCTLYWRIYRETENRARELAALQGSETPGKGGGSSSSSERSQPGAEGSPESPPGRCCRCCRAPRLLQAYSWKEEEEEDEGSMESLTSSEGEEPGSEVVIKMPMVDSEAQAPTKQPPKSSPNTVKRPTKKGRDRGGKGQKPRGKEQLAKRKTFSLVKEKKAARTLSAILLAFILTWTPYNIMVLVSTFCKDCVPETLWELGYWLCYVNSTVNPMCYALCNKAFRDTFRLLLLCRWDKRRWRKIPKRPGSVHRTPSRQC
# Glucocorticoid receptor (Homo sapiens), sequence (P04150 whole entry, looked up, the tested form may be a part): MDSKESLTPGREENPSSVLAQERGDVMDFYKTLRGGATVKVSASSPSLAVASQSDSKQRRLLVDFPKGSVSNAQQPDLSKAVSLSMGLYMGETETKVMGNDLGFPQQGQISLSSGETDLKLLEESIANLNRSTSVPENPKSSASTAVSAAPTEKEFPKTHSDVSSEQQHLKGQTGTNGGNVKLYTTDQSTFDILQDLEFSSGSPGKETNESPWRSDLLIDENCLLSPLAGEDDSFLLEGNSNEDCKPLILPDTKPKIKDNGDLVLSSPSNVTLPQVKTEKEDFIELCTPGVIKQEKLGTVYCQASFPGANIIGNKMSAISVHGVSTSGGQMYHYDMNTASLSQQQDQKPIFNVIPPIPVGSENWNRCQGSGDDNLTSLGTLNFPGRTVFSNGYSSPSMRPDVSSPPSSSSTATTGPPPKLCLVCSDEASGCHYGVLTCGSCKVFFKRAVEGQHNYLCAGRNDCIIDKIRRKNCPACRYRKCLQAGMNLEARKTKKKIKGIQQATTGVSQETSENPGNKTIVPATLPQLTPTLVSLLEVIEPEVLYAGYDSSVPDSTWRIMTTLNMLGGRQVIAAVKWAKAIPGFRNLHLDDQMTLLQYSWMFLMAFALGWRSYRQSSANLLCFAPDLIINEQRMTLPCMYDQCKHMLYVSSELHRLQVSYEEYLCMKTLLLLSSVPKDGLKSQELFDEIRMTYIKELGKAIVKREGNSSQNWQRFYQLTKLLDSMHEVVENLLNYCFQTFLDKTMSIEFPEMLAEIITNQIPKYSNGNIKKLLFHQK
# Guanine nucleotide-binding protein G(i) subunit alpha-1 (Homo sapiens), sequence (P63096 whole entry, looked up): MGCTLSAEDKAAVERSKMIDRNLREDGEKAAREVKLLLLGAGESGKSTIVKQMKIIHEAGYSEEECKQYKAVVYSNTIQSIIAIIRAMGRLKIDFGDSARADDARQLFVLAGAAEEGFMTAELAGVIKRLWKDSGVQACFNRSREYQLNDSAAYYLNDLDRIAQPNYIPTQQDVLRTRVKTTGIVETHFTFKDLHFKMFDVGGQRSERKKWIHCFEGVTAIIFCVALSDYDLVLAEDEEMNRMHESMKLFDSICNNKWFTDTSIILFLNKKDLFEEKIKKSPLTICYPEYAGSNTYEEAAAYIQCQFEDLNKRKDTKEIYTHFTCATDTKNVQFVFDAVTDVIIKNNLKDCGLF
# 3',5'-cyclic-AMP phosphodiesterase 4B (Homo sapiens), sequence (Q07343 whole entry, looked up): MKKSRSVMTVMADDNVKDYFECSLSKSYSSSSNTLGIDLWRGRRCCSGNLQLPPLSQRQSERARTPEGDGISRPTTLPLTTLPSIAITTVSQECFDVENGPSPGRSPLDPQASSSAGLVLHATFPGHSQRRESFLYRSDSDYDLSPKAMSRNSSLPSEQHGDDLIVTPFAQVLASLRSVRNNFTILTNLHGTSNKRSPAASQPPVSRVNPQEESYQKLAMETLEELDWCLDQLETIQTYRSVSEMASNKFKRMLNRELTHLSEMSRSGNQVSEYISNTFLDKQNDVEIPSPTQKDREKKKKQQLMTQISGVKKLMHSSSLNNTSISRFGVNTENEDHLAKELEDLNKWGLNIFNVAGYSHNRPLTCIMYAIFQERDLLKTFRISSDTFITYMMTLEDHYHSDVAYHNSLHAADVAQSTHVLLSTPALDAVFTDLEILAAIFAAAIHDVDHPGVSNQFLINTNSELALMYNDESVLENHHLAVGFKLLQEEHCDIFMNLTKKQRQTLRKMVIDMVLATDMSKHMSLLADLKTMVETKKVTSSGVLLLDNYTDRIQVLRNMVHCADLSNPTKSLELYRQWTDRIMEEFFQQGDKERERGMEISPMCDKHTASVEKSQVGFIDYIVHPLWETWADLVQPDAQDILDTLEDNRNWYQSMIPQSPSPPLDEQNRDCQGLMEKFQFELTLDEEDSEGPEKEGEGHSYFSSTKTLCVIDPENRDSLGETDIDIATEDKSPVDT
# Alpha-galactosidase (Coffea arabica), sequence (Q42656 whole entry, looked up): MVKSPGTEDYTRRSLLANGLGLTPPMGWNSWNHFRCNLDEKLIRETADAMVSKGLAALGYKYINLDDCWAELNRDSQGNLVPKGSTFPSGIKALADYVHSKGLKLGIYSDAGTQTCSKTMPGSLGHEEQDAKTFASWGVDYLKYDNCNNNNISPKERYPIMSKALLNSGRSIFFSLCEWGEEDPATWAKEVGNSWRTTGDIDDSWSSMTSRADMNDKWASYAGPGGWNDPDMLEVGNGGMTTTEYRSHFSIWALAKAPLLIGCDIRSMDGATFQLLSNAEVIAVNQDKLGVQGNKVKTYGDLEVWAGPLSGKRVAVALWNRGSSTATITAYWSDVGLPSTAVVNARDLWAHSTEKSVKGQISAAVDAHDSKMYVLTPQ
# Pyruvate kinase (Leishmania mexicana), sequence (Q27686 2-499 E452W): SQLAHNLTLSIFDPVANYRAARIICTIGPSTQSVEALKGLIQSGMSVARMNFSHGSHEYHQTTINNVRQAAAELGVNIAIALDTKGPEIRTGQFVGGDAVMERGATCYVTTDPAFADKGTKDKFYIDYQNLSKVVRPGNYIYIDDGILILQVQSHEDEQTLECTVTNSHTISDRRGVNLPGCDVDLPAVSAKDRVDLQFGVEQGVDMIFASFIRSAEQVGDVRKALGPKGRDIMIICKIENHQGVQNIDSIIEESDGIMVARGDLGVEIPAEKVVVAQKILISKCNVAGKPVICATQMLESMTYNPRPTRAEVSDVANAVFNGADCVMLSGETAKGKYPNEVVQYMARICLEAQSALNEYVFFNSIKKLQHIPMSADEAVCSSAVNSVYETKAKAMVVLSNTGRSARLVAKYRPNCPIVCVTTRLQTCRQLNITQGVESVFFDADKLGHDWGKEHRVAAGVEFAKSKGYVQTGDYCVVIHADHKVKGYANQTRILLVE
# Pyruvate kinase PKM (Homo sapiens), sequence (P14618 whole entry, looked up): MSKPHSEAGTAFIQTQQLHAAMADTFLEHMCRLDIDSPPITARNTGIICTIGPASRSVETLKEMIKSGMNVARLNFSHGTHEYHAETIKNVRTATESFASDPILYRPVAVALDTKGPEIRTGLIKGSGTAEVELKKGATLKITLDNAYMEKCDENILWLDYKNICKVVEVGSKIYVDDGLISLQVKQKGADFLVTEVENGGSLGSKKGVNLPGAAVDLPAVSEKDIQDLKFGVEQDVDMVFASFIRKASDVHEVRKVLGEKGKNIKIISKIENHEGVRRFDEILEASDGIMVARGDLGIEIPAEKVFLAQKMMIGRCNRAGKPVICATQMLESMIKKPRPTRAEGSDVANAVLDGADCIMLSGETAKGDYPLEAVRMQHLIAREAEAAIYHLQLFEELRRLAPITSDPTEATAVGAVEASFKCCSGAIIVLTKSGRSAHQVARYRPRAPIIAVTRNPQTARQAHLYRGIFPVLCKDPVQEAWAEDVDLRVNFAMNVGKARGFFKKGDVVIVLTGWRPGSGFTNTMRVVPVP
# Alpha-galactosidase A (Homo sapiens), sequence (P06280 whole entry, looked up): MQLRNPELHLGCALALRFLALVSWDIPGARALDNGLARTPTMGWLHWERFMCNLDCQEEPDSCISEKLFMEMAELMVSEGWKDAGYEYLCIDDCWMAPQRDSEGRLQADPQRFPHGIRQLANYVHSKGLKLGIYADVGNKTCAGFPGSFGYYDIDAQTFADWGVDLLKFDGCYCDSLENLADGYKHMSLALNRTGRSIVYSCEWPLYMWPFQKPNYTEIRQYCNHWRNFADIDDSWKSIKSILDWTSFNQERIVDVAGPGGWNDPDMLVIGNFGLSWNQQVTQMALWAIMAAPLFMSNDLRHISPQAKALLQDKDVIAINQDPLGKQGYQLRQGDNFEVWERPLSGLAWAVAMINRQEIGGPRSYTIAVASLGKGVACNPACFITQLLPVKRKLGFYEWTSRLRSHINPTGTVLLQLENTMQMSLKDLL
# Cytochrome P450 3A4 (Homo sapiens), sequence (P08684 whole entry, looked up): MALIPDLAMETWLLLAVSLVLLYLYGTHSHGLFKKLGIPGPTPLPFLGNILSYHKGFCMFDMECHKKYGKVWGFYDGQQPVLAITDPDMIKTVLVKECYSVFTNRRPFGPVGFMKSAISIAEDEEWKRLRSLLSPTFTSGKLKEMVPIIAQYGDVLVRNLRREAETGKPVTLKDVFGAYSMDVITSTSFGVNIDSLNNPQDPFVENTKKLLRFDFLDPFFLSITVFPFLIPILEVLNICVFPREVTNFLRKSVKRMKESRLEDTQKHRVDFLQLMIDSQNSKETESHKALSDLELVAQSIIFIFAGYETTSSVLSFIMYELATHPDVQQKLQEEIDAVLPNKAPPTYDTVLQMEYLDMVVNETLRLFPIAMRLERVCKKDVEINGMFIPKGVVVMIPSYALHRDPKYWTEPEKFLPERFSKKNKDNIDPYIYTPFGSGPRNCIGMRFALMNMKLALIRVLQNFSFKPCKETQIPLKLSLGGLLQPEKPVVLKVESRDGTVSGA
structure (smiles),measurement,setting,value
O[C@@H]1CCCC[C@H]1N1CCC(c2ccccc2)CC1,"activity change, negative = inhibition",[1],-6.58% [at 38 µM]
same,"activity change, negative = inhibition",[2],-6.89% [at 38 µM]
same,outcome,[3],inactive
same,Potency,[4],> 46 µM
same,Potency,[5],> 46 µM
same,outcome,[6],inactive
same,outcome,[7],inactive
same,Potency,[8],inactive
same,Potency,[9],14.1 µM (active)
same,Potency,[10],inactive
same,Potency,[11],inactive
same,outcome,[12],inactive
same,outcome,[13],inactive
same,outcome,[14],inactive
same,outcome,[15],inactive
same,outcome,[16],inactive
CC1(C)CC(n2[nH]c(=O)c3c2NC(=O)CSC3c2ccccc2)CCO1 (stereo not given),"activity change, negative = inhibition",[1],0.712%
same,"activity change, negative = inhibition",[2],-1.52%
same,outcome,[3],inactive
same,Potency,[4],> 20.6 µM
same,activation,[17],18.8%
CC(=O)[C@@H]1CC[C@@H]2[C@H]3CC[C@H]4C[C@@H](O)CC[C@]4(C)[C@@H]3C(=O)C[C@]21C,"activity change, negative = inhibition",[1],-0.27% [at 38 µM]
same,"activity change, negative = inhibition",[2],-2.4% [at 38 µM]
same,outcome,[3],inactive
same,outcome,[7],inactive
O=C1NCCN2CCCC12 (stereo not given),"activity change, negative = inhibition",[1],12%
same,"activity change, negative = inhibition",[2],-0.485%
same,outcome,[3],inactive
same,Potency,[4],> 20.6 µM
same,activation,[17],9.17%
COCCOC(=O)C1=C(N)Oc2c(c(=O)oc3ccccc23)[C@@]12C(=O)Nc1ccccc12,"activity change, negative = inhibition",[1],10.2%
same,"activity change, negative = inhibition",[2],-5.71%
same,outcome,[3],inactive
same,Potency,[4],> 20.6 µM
same,activation,[17],-0.572%
C[C@@H](Cc1ccc2c(c1)OC(C(=O)O)(C(=O)O)O2)NC[C@H](O)c1cccc(Cl)c1,"activity change, negative = inhibition",[1],-9.81% [at 38 µM]
same,"activity change, negative = inhibition",[2],14.6% [at 38 µM]
same,Potency,[4],> 46 µM
same,Potency,[5],> 46 µM
same,outcome,[6],inactive
same,outcome,[7],inactive
same,Potency,[8],inactive
same,Potency,[10],inactive
same,Potency,[11],inactive
same,outcome,[12],inactive
same,outcome,[13],inactive
same,outcome,[14],inactive
same,outcome,[15],inactive
same,outcome,[16],inactive
C[N+]1(C)CCO[C@@](O)(c2ccc(-c3ccc([C@]4(O)C[N+](C)(C)CCO4)cc3)cc2)C1,"activity change, negative = inhibition",[1],-2.41% [at 38 µM]
same,"activity change, negative = inhibition",[2],-10.8% [at 38 µM]
same,outcome,[3],inactive
same,Potency,[4],> 46 µM
same,Potency,[5],> 46 µM
same,outcome,[6],inactive
same,outcome,[7],inactive
same,Potency,[8],inactive
same,Potency,[18],inactive
same,Potency,[19],inactive
same,Potency,[11],inactive
same,outcome,[12],inactive
same,outcome,[13],inactive
same,outcome,[14],inactive
same,outcome,[15],inactive
same,outcome,[16],inactive
CC1=C(C(=O)OC(C)C)[C@]2(C(=O)N(CC(N)=O)c3ccccc32)C(C#N)=C(N)O1,"activity change, negative = inhibition",[1],16.8%
same,"activity change, negative = inhibition",[2],-13.4%
same,outcome,[3],inactive
same,Potency,[4],> 20.6 µM
same,activation,[17],-4.16%
